Screening results deposited in PubChem BioAssay by several laboratories.
Most compounds without a hit are left out; they make up all but 1.5% or so of the library.
RN4220 kill: S. aureus RN4220 growth inhibition; OD600, 16 h; inhibition, % (concentration not given with the values); 330,000 tested, 0.33% active; AID 1259311; in the data active means inhibition above about 85%;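 further: plate controls were untreated cells for no effect and reference antibiotic for full effect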
Sa ugtP lethal: compounds lethal to S. aureus RN4220 ugtP deletion mutant; 330,000 tested, 0.54% active; OD600 growth, 16 h; growth inhibition, % (test concentration not listed); AID 1259309; in the data active means growth inhibition above about 68%;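 further: plate controls were untreated wells for no effect and antibiotic for full effect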
VHR inh abs: inhibitors of human VHR1 phosphatase (DUSP3) | P51452 | inhibition, % at 13.3 µM | recombinant VHR phosphatase, pNPP absorbance | AID 1654 | 290,000 tested, 0.52% active; in the data active means inhibition above about 50%
Target sequence (P51452 whole entry, looked up): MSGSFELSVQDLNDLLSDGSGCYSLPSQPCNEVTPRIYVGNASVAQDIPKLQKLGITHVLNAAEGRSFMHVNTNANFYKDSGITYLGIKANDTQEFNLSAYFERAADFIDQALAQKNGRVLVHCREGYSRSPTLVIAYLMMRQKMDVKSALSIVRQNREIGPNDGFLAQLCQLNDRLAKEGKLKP
CCHF vOTU inh-1: CCHFV vOTU protease inhibition; Pep-AMC fluorescence; inhibition, % at 11.5 µM; 370,000 tested, 0.55% active; further: 0% = vehicle wells with enzyme and 100% = no enzyme wells
SSB-PriA inh: inhibitors of Klebsiella pneumoniae PriA binding to SSB C-terminal tail. AlphaScreen SSBct-PriA binding, biotinylated peptide. AID 1272365. 430,000 tested, 0.6% active. inhibition, % at 33 µM; in the data active means inhibition mostly above about 37%, no sharp cut-off; inactive means mostly below about 20%;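 further: plate controls were negative control peptide for no effect and reference peptide for full effect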
CCHF vOTU inh-2: confirmation of CCHF virus vOTU protease inhibitors; inhibition, % at 11.5 µM; shares compounds with CCHF vOTU inh-1; 1,900 tested, 17% active; Recombinant CCHFV vOTU, Pep-AMC fluorescence; AID 686976
The depositor's hits bear a star; i = inactive; nt = not tested or not shown. Unless noted, no stated cut-off is given here; in the data, active means inhibition above about 30%; inactive means the rest.

SMILES	RN4220 kill	Sa ugtP lethal	VHR inh abs	CCHF vOTU inh-1	SSB-PriA inh	CCHF vOTU inh-2
CN(C)C(=S)Nc1ccc2nc(-c3ccccn3)c(-c3ccccn3)nc2c1	nt	nt	nt	nt	35	nt
Nc1cc2cccnc2cc1Cl	0	-7	nt	39*	0	8
CN(C1=C(NC(=O)c2ccccc2)C(=O)c2ccccc2C1=O)C1CCS(=O)(=O)C1 (stereo not given)	32	48	-8	89*	nt	78*
O=[N+]([O-])c1cc(S(=O)(=O)c2ccc(O)c([N+](=O)[O-])c2)ccc1O	3	7	0	43*	-9	5
CCN(CC)c1ccc(N=Cc2c(O)n(-c3ccccc3)c(=O)[nH]c2=O)cc1	5	8	-8	30*	3	-20
COc1ccc(OC)c(-c2nnc(NC(=O)c3ccc4c(c3)OCO4)s2)c1	nt	nt	nt	nt	-3	nt
CCOc1cc(Br)cc(C(c2c(C(=O)O)[nH]c3ccccc23)c2c(C(=O)O)[nH]c3ccccc23)c1O	34	-1	6	43*	-10	22
CCCC(=O)N1N=C(c2cccc(NS(C)(=O)=O)c2)CC1c1cc(OC)ccc1OC (stereo not given)	nt	nt	nt	nt	16	nt
CC1=NNC(=O)C1CCC(=O)N/N=C(/C)c1ccc([N+](=O)[O-])cc1 (stereo not given)	nt	nt	-4	30*	nt	-17
NC(=S)N/N=C/c1ccc(/C=N/NC(N)=S)cc1	nt	nt	2	36*	nt	3
CCN(c1cccc(C(F)(F)F)c1)S(=O)(=O)c1ccc2c(c1)CCN2C(C)=O	21	4	6	42*	-20	2
COC(=O)c1ccc(NC(=O)Cn2cnc3c(nnn3C)c2=O)cc1	nt	nt	nt	nt	-15	nt
Cn1nc(-c2cccs2)cc1C(=O)N1CCCC(Cc2nc(C3CC3)no2)C1 (stereo not given)	nt	nt	nt	nt	-8	nt
CCCCC(CC)C(=O)Nc1ccc(Nc2ccccc2)cc1 (stereo not given)	-2	2	-7	17	4	nt
O=[N+]([O-])c1cc([N+](=O)[O-])c2c(=Nc3ccccc3)n(-c3ccccc3)n(O)c2c1	41	47	17	31*	63*	1
COc1cc(/C=C2/SC(=O)NC2=O)ccc1Oc1ccc([N+](=O)[O-])cc1[N+](=O)[O-]	5	20	-1	-2	nt	nt
Cc1ccc(S(=O)(=O)NCC2CCN(Cc3ccco3)CC2)cc1C	nt	nt	nt	nt	3	nt
CC1=C(C(=O)N(C(C)C)C(C)C)CC(CC(=O)NCC2CCCCC2)C(=O)N1Cc1ccc(C(C)(C)C)cc1 (stereo not given)	nt	nt	nt	38*	nt	9
Cc1ccc(CNc2ncc3c(=O)n(Cc4ccccc4)c(=O)[nH]c3n2)o1	nt	nt	nt	nt	-11	nt
CCC[C@@H](CN1CCC[C@H]1CN1C(N)=NC[C@@H]1Cc1ccccc1)N1C[C@@H](Cc2ccccc2)N(CCCC2CCCC2)C1=N	nt	nt	nt	nt	12	nt
O=S1(=O)N=C(N/N=C/c2ccccn2)c2ccccc21	nt	nt	13	14	nt	nt
CCCn1c(O)c(N=NC(=O)CNC(=O)Cc2ccc(OC)cc2)c2ccccc21	3	8	1	32*	-2	-4
COc1cc(CNc2ccc3[nH]c(=O)[nH]c3c2)ccc1OCc1ccccc1F	-1	6	4	15	22	nt
FC(F)Oc1ccc(NC(=S)NCc2nc3ccccc3[nH]2)cc1	2	-7	19	18	2	nt
CCOC(=O)c1ccc(NC(=O)Nc2c3ccccc3nc(=O)n2Cc2cccs2)cc1	nt	nt	nt	nt	4	nt
SMILES	RN4220 kill	Sa ugtP lethal	VHR inh abs	CCHF vOTU inh-1	SSB-PriA inh	CCHF vOTU inh-2
Cc1ccc(N2CC(C(=O)NC3CC(O)C(CO)C3)CC2=O)cc1 (stereo not given)	nt	nt	nt	nt	5	nt
O=C(CSc1nnc2scc(-c3ccccc3)n12)Nc1ccc(-c2nc3ccccc3s2)cc1	nt	nt	nt	nt	-19	nt
CN(C(=S)Nc1ccc(SC(F)F)cc1)c1ccc(O)cc1	1	0	26	30*	9	-29
CCOc1cccc(C(=O)NC(=S)Nc2ccccc2)c1	4	-5	-2	7	-4	nt
O=C(NCc1ccc(F)cc1)c1ccc(S(=O)(=O)Nc2cccc(C(F)(F)F)c2)cc1	-5	-29	6	30*	-1	-11
O=C(CSc1ccc(NC(=O)c2cccs2)nn1)NCCc1ccccc1	nt	nt	nt	nt	-10	nt
Cc1cc(NC(=O)CN2CC(c3nc(-c4ncccn4)no3)C2)no1	nt	nt	nt	nt	-5	nt
O=S(=O)(c1ccc2c(c1)OCCCO2)N(Cc1ccsc1)C1CC1	nt	nt	nt	nt	-18	nt
C=CCC[C@@H](Cc1ccc(F)cc1)C(=O)OC[C@@H](Cc1c[nH]c2ccccc12)NC(=O)[C@H](CC=C)CC(=O)N(CCO)Cc1ccccc1	nt	nt	nt	21	3	nt
COc1ccc(/C=N/NC(=O)c2nn(-c3ccc(Cl)cc3)c(=O)c3c(N)scc23)cc1	nt	nt	14	33*	nt	39*
CC(NS(=O)(=O)/C=C/c1ccccc1)C(=O)O (stereo not given)	2	-5	6	32*	-9	-15
CC12CN(N)C3(C(N)=O)CC1CCC23C (stereo not given)	nt	nt	nt	nt	-2	nt
CC1=C(C(=O)N2CCOCC2)CC(CC(=O)NCCCCc2ccccc2)C(=O)N1Cc1ccc(C(C)(C)C)cc1 (stereo not given)	nt	nt	nt	32*	nt	1
CN(CCc1ccccc1)C(=O)c1cc(COc2cccc(C(F)(F)F)c2)on1	5	-18	-13	30*	-52	13
O=C(CSc1nnc2n1CCN2c1ccccc1)Nc1ccc(F)cc1F	nt	nt	nt	nt	-12	nt
CCCCC[C@@H](C)N1C[C@H](COCc2ccccc2)Oc2cc(N3CCC[C@@H]3CO)ccc2S1(=O)=O	nt	nt	nt	33*	nt	17
CCCCCCCCN1C(=O)[C@@H](CC(=O)NCCc2ccccc2OC)C[C@@]2(C(=O)OC)C1=C[C@H](C(C)C)O[C@@H]2C1CC1	nt	nt	nt	35*	nt	16
COC(=O)c1ccc(C(=O)OC)c(NC(=O)c2nn(-c3ccccc3)c(=O)cc2OC)c1	nt	nt	nt	nt	0	nt
Cc1cc(/C=C(\C#N)C(=O)Nc2ccccc2F)c(C)[nH]1	5	7	22	33*	7	-3
CCOC(=O)C1=C(C)OC2(O)c3ccccc3C(=O)C12O (stereo not given)	0	11	-3	103*	6	19
COc1ccc(NC(=O)CSc2nc3ccccc3c(=O)n2Cc2cccs2)c(OC)c1	3	8	18	nt	nt	nt
CN(C(=S)Nc1ccc(Oc2ccccc2)cc1)c1ccc(O)cc1	-4	8	-4	30*	26	-24
COC(=O)CCCC1=CC2=C(c3ccccc3)C(=O)C(C)(OC(=O)C3CCCC3)C(=O)C2=CN1C1CCCCC1 (stereo not given)	1	2	15	33*	6	22
O=C(COc1cccc(F)c1)Nc1nc(-c2ccccn2)cs1	nt	nt	nt	11	nt	nt
C(=NN=C(NN=Cc1cccs1)NN=Cc1cccs1)c1cccs1	7	3	nt	33*	-5	2
